The supplement of paper PMC12494721
Counter-ions that a name gives are not always drawn.

Assays:
Conditions in all cases: 20 µM; incubation time: 27 h, anaerobic, 37 °C;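 for the amine columns active = adjusted P below 0.05 in both replicates with a change the same way and a mean fold change under 0.8 or over 1.25; inactive = the rest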
[1] = system: Clostridium sporogenes DSM 1664; experiment: growth (OD595) fold change vs plate DMSO controls (fold change (ratio)); higher = more growth
Outline: (§1)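 The measure reported is growth, taken as fold change against the median of DMSO controls on the same plate. Anaerobic mGAM cultures in 96-well plates (27 h, 37 °C) were read at 595 nm, blank-subtracted, corrected for compound background using 20 µM compound solutions in water, and multiplied by a calibration factor of 5 to give OD. Any fold change above 1.5 became NA, and 2 biological replicates were averaged.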

[2] = system: Escherichia coli IAI1; experiment: as above
Outline: as §1

[3] = system: Klebsiella aerogenes DSM 30053; experiment: as above
Outline: as §1

[4] = system: Ruminococcus gnavus DSM 108212; experiment: as above
Outline: as §1

[5] = system: Klebsiella aerogenes DSM 30053; experiment: fold change of Histamine concentration vs plate DMSO controls (fold change (ratio)); higher = more amine produced, active = hit call of the paper (significant change in both replicates, either direction)
Outline: (§2)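 Amines were quantified by LC–triple-quadrupole MS in dynamic MRM mode against external calibration curves, with drift correction within each batch. The samples were whole anaerobic mGAM cultures of four gut bacterial strains, grown for 27 h at 37 °C in 80 µL wells and extracted with cold acetonitrile/methanol with 0.1% formic acid, then centrifuged. Values are reported as fold change over DMSO controls on the same plate. The mean of 2 biological replicates is given.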

[6] = system: Clostridium sporogenes DSM 1664; experiment: fold change of Tryptamine concentration vs plate DMSO controls (fold change (ratio)); higher = more amine produced, active = hit call of the paper (significant change in both replicates, either direction)
Outline: as §2

[7] = system: Ruminococcus gnavus DSM 108212; experiment: as above
Outline: as §2

[8] = system: Escherichia coli IAI1; experiment: fold change of Putrescine concentration vs plate DMSO controls (fold change (ratio)); higher = more amine produced, active = hit call of the paper (significant change in both replicates, either direction)
Outline: as §2

[9] = system: Klebsiella aerogenes DSM 30053; experiment: as above
Outline: as §2

[10] = system: Escherichia coli IAI1; experiment: fold change of Cadaverine concentration vs plate DMSO controls (fold change (ratio)); higher = more amine produced, active = hit call of the paper (significant change in both replicates, either direction)
Outline: as §2

[11] = system: Klebsiella aerogenes DSM 30053; experiment: as above
Outline: as §2

[12] = system: Ruminococcus gnavus DSM 108212; experiment: fold change of 2-Phenylethylamine concentration vs plate DMSO controls (fold change (ratio)); higher = more amine produced, active = hit call of the paper (significant change in both replicates, either direction)
Outline: as §2

## N#Cc1nn(-c2c(Cl)cc(C(F)(F)F)cc2Cl)c(N)c1[S+]([O-])C(F)(F)F (stereo not drawn)
[1]
  growth: 1.16
[2]
  growth: 0.982
[3]
  growth: 0.977
[4]
  growth: 1.02
[5]
  fold change of Histamine concentration: 1.1 (inactive)
[6]
  fold change of Tryptamine concentration: 1.13 (inactive)
[7]
  fold change of Tryptamine concentration: 1.06 (inactive)
[8]
  fold change of Putrescine concentration: 1.05 (inactive)
[9]
  fold change of Putrescine concentration: 1.05 (inactive)
[10]
  fold change of Cadaverine concentration: 0.937 (inactive)
[11]
  fold change of Cadaverine concentration: 1.08 (inactive)
[12]
  fold change of 2-Phenylethylamine concentration: 1.27 (inactive)

## Oc1ccc(Cc2ccc(O)cc2)cc1 [Bisphenol F]
[1]
  growth: 0.945
[2]
  growth: 1.12
[3]
  growth: 0.989
[4]
  growth: 1.03
[5]
  fold change of Histamine concentration: 1.06 (inactive)
[6]
  fold change of Tryptamine concentration: 1.11 (inactive)
[7]
  fold change of Tryptamine concentration: 1.15 (inactive)
[8]
  fold change of Putrescine concentration: 1.04 (inactive)
[9]
  fold change of Putrescine concentration: 0.986 (inactive)
[10]
  fold change of Cadaverine concentration: 1.03 (inactive)
[11]
  fold change of Cadaverine concentration: 1.09 (inactive)
[12]
  fold change of 2-Phenylethylamine concentration: 1.48 (inactive)

## CCCC1COC(Cn2cncn2)(c2ccc(Cl)cc2Cl)O1 (stereo not drawn)
[1]
  growth: 0.938
[2]
  growth: 1.03
[3]
  growth: 0.987
[4]
  growth: 0.947
[5]
  fold change of Histamine concentration: 0.975 (inactive)
[6]
  fold change of Tryptamine concentration: 1.04 (inactive)
[7]
  fold change of Tryptamine concentration: 1.08 (inactive)
[8]
  fold change of Putrescine concentration: 0.977 (inactive)
[9]
  fold change of Putrescine concentration: 0.946 (inactive)
[10]
  fold change of Cadaverine concentration: 0.939 (inactive)
[11]
  fold change of Cadaverine concentration: 0.993 (inactive)
[12]
  fold change of 2-Phenylethylamine concentration: 1.17 (inactive)

## CCOC(=O)CC(SP(=S)(OC)OC)C(=O)OCC (stereo not drawn)
[1]
  growth: 0.873
[2]
  growth: 1.03
[3]
  growth: 1.01
[4]
  growth: 0.941
[5]
  fold change of Histamine concentration: 0.998 (inactive)
[6]
  fold change of Tryptamine concentration: 1.06 (inactive)
[7]
  fold change of Tryptamine concentration: 1.02 (inactive)
[8]
  fold change of Putrescine concentration: 1.01 (inactive)
[9]
  fold change of Putrescine concentration: 0.994 (inactive)
[10]
  fold change of Cadaverine concentration: 0.997 (inactive)
[11]
  fold change of Cadaverine concentration: 0.993 (inactive)
[12]
  fold change of 2-Phenylethylamine concentration: 1 (inactive)

## CC1=NNC(=O)N(/N=C/c2cccnc2)C1
[1]
  growth: 1.04
[2]
  growth: 0.951
[3]
  growth: 0.97
[4]
  growth: 1.03
[5]
  fold change of Histamine concentration: 1.03 (inactive)
[6]
  fold change of Tryptamine concentration: 1.02 (inactive)
[7]
  fold change of Tryptamine concentration: 1.01 (inactive)
[8]
  fold change of Putrescine concentration: 0.906 (inactive)
[9]
  fold change of Putrescine concentration: 0.945 (inactive)
[10]
  fold change of Cadaverine concentration: 1.08 (inactive)
[11]
  fold change of Cadaverine concentration: 0.99 (inactive)
[12]
  fold change of 2-Phenylethylamine concentration: 1.02 (inactive)

## CC[C@@H](CO)NC(=O)[C@@H]1C=C2c3cccc4[nH]cc(c34)C[C@H]2N(C)C1 [Methylergometrine maleate]
[1]
  growth: 1.08
[2]
  growth: 1.03
[3]
  growth: 1
[4]
  growth: 1.11
[5]
  fold change of Histamine concentration: 1.03 (inactive)
[6]
  fold change of Tryptamine concentration: 1.03 (inactive)
[7]
  fold change of Tryptamine concentration: 1.02 (inactive)
[8]
  fold change of Putrescine concentration: 0.965 (inactive)
[9]
  fold change of Putrescine concentration: 1.01 (inactive)
[10]
  fold change of Cadaverine concentration: 0.996 (inactive)
[11]
  fold change of Cadaverine concentration: 1 (inactive)
[12]
  fold change of 2-Phenylethylamine concentration: 1.02 (inactive)

## CC(C)(C)NCC(O)c1ccccc1Cl (stereo not drawn) [Tulobuterol hydrochloride]
[1]
  growth: 1.21
[2]
  growth: 1.07
[3]
  growth: 1
[4]
  growth: 0.927
[5]
  fold change of Histamine concentration: 1.04 (inactive)
[6]
  fold change of Tryptamine concentration: 1.08 (inactive)
[7]
  fold change of Tryptamine concentration: 0.664 (inactive)
[8]
  fold change of Putrescine concentration: 1.07 (inactive)
[9]
  fold change of Putrescine concentration: 1.01 (inactive)
[10]
  fold change of Cadaverine concentration: 0.968 (inactive)
[11]
  fold change of Cadaverine concentration: 0.99 (inactive)
[12]
  fold change of 2-Phenylethylamine concentration: 0.653 (inactive)

## O=[N+]([O-])O[C@@H]1CO[C@H]2[C@@H]1OC[C@@H]2O [Isosorbide mononitrate]
[1]
  growth: 0.988
[2]
  growth: 0.984
[3]
  growth: 1.07
[4]
  growth: 1.31
[5]
  fold change of Histamine concentration: 0.975 (inactive)
[6]
  fold change of Tryptamine concentration: 0.938 (inactive)
[7]
  fold change of Tryptamine concentration: 0.984 (inactive)
[8]
  fold change of Putrescine concentration: 0.959 (inactive)
[9]
  fold change of Putrescine concentration: 1.05 (inactive)
[10]
  fold change of Cadaverine concentration: 0.975 (inactive)
[11]
  fold change of Cadaverine concentration: 1.04 (inactive)
[12]
  fold change of 2-Phenylethylamine concentration: 0.946 (inactive)

## CC(C)(C)C(O)(CCc1ccc(Cl)cc1)Cn1cncn1 (stereo not drawn)
[1]
  growth: 0.978
[2]
  growth: 1.03
[3]
  growth: 1.01
[4]
  growth: 1.02
[5]
  fold change of Histamine concentration: 0.981 (inactive)
[6]
  fold change of Tryptamine concentration: 1.24 (inactive)
[7]
  fold change of Tryptamine concentration: 1.07 (inactive)
[8]
  fold change of Putrescine concentration: 0.998 (inactive)
[9]
  fold change of Putrescine concentration: 1.03 (inactive)
[10]
  fold change of Cadaverine concentration: 1.01 (inactive)
[11]
  fold change of Cadaverine concentration: 1.03 (inactive)
[12]
  fold change of 2-Phenylethylamine concentration: 1.15 (inactive)

## C[C@@H]1CN([C@H]2CC[C@](C#N)(c3ccc(F)cc3)CC2)CC[C@]1(C(=O)O)c1ccccc1 [Levocabastine hydrochloride]
[1]
  growth: 1.17
[2]
  growth: 1.09
[3]
  growth: 1.02
[4]
  growth: 1.07
[5]
  fold change of Histamine concentration: 1.03 (inactive)
[6]
  fold change of Tryptamine concentration: 1.04 (inactive)
[7]
  fold change of Tryptamine concentration: 1 (inactive)
[8]
  fold change of Putrescine concentration: 1.02 (inactive)
[9]
  fold change of Putrescine concentration: 1 (inactive)
[10]
  fold change of Cadaverine concentration: 0.916 (inactive)
[11]
  fold change of Cadaverine concentration: 0.999 (inactive)
[12]
  fold change of 2-Phenylethylamine concentration: 0.949 (inactive)

## C[C@H](N)[C@H](O)c1ccc(O)c(O)c1 [Levonordefrin]
[1]
  growth: 1.11
[2]
  growth: 0.971
[3]
  growth: 1
[4]
  growth: 0.976
[5]
  fold change of Histamine concentration: 0.953 (inactive)
[6]
  fold change of Tryptamine concentration: 1.04 (inactive)
[7]
  fold change of Tryptamine concentration: 1.07 (inactive)
[8]
  fold change of Putrescine concentration: 0.904 (inactive)
[9]
  fold change of Putrescine concentration: 0.981 (inactive)
[10]
  fold change of Cadaverine concentration: 0.962 (inactive)
[11]
  fold change of Cadaverine concentration: 1.01 (inactive)
[12]
  fold change of 2-Phenylethylamine concentration: 1.14 (inactive)

## C#C[C@]1(O)C=C[C@H]2[C@@H]3CCC4=CC(=O)CC[C@@H]4[C@H]3CC[C@@]21CC [Gestodene]
[1]
  growth: 1.16
[2]
  growth: 1.02
[3]
  growth: 1
[4]
  growth: 0.924
[5]
  fold change of Histamine concentration: 1 (inactive)
[6]
  fold change of Tryptamine concentration: 1.03 (inactive)
[7]
  fold change of Tryptamine concentration: 1.01 (inactive)
[8]
  fold change of Putrescine concentration: 1.02 (inactive)
[9]
  fold change of Putrescine concentration: 0.993 (inactive)
[10]
  fold change of Cadaverine concentration: 0.995 (inactive)
[11]
  fold change of Cadaverine concentration: 0.988 (inactive)
[12]
  fold change of 2-Phenylethylamine concentration: 0.977 (inactive)

## CC(C)c1c(CN(C)C(C)Cc2ccccc2)n(C)n(-c2ccccc2)c1=O (stereo not drawn) [Famprofazone]
[1]
  growth: 1.02
[2]
  growth: 1.15
[3]
  growth: 1.06
[4]
  growth: 1.05
[5]
  fold change of Histamine concentration: 0.986 (inactive)
[6]
  fold change of Tryptamine concentration: 0.954 (inactive)
[7]
  fold change of Tryptamine concentration: 1.06 (inactive)
[8]
  fold change of Putrescine concentration: 1.03 (inactive)
[9]
  fold change of Putrescine concentration: 1.02 (inactive)
[10]
  fold change of Cadaverine concentration: 0.998 (inactive)
[11]
  fold change of Cadaverine concentration: 1.01 (inactive)
[12]
  fold change of 2-Phenylethylamine concentration: 1.02 (inactive)

## CN(C)C(=O)Oc1cc(OC(=O)N(C)C)cc(C(O)CNC(C)(C)C)c1 (stereo not drawn) [Bambuterol hydrochloride]
[1]
  growth: 1.09
[2]
  growth: 1.03
[3]
  growth: 1
[4]
  growth: 1.18
[5]
  fold change of Histamine concentration: 1.03 (inactive)
[6]
  fold change of Tryptamine concentration: 1.03 (inactive)
[7]
  fold change of Tryptamine concentration: 1.02 (inactive)
[8]
  fold change of Putrescine concentration: 0.988 (inactive)
[9]
  fold change of Putrescine concentration: 1.03 (inactive)
[10]
  fold change of Cadaverine concentration: 1 (inactive)
[11]
  fold change of Cadaverine concentration: 0.995 (inactive)
[12]
  fold change of 2-Phenylethylamine concentration: 1.02 (inactive)
